# The whole screen tested about 200,000 compounds, of which about 18,000 (9%) were called active. No stated cut-off is given here; in the data, active means inhibition above about 50%; inactive means the rest. The entries come from a sample that favours actives as a whole.
# Assay: antileishmanial activity against promastigotes – primary screen (AID 1063);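 further: promastigotes grown with compound for 44 hours at 28 °C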
# Conditions: Leishmania major promastigotes, resazurin fluorescence viability; at 10 µM; active compounds read high
row,SMILES,inhibition
1,COCCNC(=O)C(OC(=O)c1cccs1)c1ccc(F)cc1 (centres undefined),-3.33% (inactive)
2,Cc1nc2ccccc2c2oc(C(=O)NCC3CCCO3)cc12 (centres undefined),11.4% (inactive)
3,CCOC(=O)CCCNC(=O)COC(=O)/C=C/c1ccc2c(c1)OCO2,-1.67% (inactive)
4,COc1ccc(F)cc1C(=O)C1CCCN(C(=O)CCc2ccccn2)C1 (centres undefined),-6.74% (inactive)
5,C=CCn1c(CCc2ccc(OC(C)C)cc2)n[nH]c1=S,1.12% (inactive)
6,O=C(COc1ccc2ccccc2c1)N1CCN(C(=O)c2cccs2)CC1,-4.2% (inactive)
7,COc1cc2sc(C)nc2cc1C,-0.96% (inactive)
8,CN(CCc1cn[nH]c1)C(=O)CC1C(=O)NCCN1Cc1cccc(Oc2ccccc2)c1 (centres undefined),0.64% (inactive)
9,CC(C)C(=O)Nc1oc(-c2ccccc2)cc1C#N,0.64% (inactive)
10,CCc1cc2c(=O)c(-c3nc4ccccc4n3C)c(CCCC(=O)O)oc2cc1OC(=O)C(C)(C)C,-1.6% (inactive)
11,CCN(CC)S(=O)(=O)c1ccc(N2CCOCC2)c(NC(=O)C2COc3ccccc3O2)c1 (centres undefined),26.2% (inactive)
12,Cc1nc2ccc(C(=O)N3CCN(c4ccccc4)CC3)cc2s1,-9.02% (inactive)
13,COc1ccc(-n2c(C)nn(CC3CC3)c2=O)cc1,-6.72% (inactive)
14,CCO[C@H]1OC(C(=O)NCc2ccccc2)=C[C@@H](c2coc3ccccc3c2=O)[C@@H]1CCCO,8.75% (inactive)
15,O=C(NCCCNc1ccc([N+](=O)[O-])cc1Cl)c1ccccc1F,11.1% (inactive)
16,CCNC(=O)c1ccc(OCC(=O)Nc2ccc(F)cc2)c(OC)c1,0.66% (inactive)
17,COc1cccc(CC2(CO)CCN(Cc3cnc(-c4cccc(C)c4)nc3)CC2)c1,4.89% (inactive)
18,CCOCCCn1c(NN)nc2ccccc2c1=O,-5.56% (inactive)
19,Cn1c(=O)c2cc(S(=O)(=O)NCCC(=O)Nc3ccc(F)cc3F)ccc2n(C)c1=O,8.04% (inactive)
20,CCc1ccc2c(c1)C1(NN=C(c3ccccc3)S1)C(=O)N2 (centres undefined),99.1% (active)
21,COc1ccc(OC)c(Nc2nc(-c3ccc(O)c(O)c3)cs2)c1,20.7% (inactive)
22,CC(=O)c1c(O)cc2n(c1=O)-c1ccc(Cl)cc1C2(C)C,-6.77% (inactive)
23,CCCn1c(=NC(C)=O)c(C(=O)OCC)cc2c(=O)n3ccccc3nc21,7.11% (inactive)
24,CN(C)c1ccc(CNC23CN4CN(CN(C4)C2)C3)cc1,-1.82% (inactive)
25,Cc1ccc(-c2cc(C(=O)N/N=C/C=C/c3ccco3)c3ccccc3n2)cc1C,55.7% (active)

row,SMILES,inhibition
1,O=C(NNC1=C(C(=O)C(F)(F)F)CCC1)c1ccncc1,-0.87% (inactive)
2,NS(=O)(=O)c1ccc(NC(=O)COC(=O)CCc2c[nH]c3ccccc23)cc1,-4.64% (inactive)
3,CCOc1ccc(C(=O)Nc2nccs2)cc1[N+](=O)[O-],48.5% (inactive)
4,Cc1ccc(N2NC(=O)/C(=C/C=C/c3ccco3)C2=O)cc1C,15.2% (inactive)
5,N/C(=N\OC(=O)c1ccc2c(c1)OCO2)c1ccc(Br)cc1,1.57% (inactive)
6,CCOC(=O)C(C)n1nc(-c2ccccc2)c2ccccc2c1=O (centres undefined),12.5% (inactive)
7,Cc1cc(C)nc(Nc2cc([N+](=O)[O-])ccc2C)n1,2.27% (inactive)
8,O=C(CCN1C(=O)c2ccccc2C1=O)Nc1ccncc1,-8.03% (inactive)
9,CCN1CC(CN(C)Cc2nc(-c3ccc(Cl)cc3)no2)CC1=O (centres undefined),-8.19% (inactive)
10,CCc1ccc(NC(=O)C(=O)N/N=C(\C)CC(=O)NCCOC)cc1,-2.29% (inactive)
11,CCCCNCc1ccc(SC)cc1,76.3% (active)
12,COc1ccc(C2CC(c3cccs3)=NN2c2ccc(F)cc2)cc1OC (centres undefined),15.6% (inactive)
13,CCc1nnc(NC(=O)CCN(c2ccc(C)cc2)S(=O)(=O)c2ccccc2)s1,71.3% (active)
14,O=C(CN1CCCCCC1)N1c2ccccc2Sc2ccc(C(F)(F)F)cc21,46% (inactive)
15,O=C(CN1CCCC1)N1CCN(c2ccccc2)CC1,-4.42% (inactive)
16,CSCC(NS(=O)(=O)c1ccc(C)cc1)C(=O)O (centres undefined),-7.96% (inactive)
17,CCOc1cc(/C=N/NC(=O)c2ccc(CSc3nncn3C)cc2)ccc1OCC(=O)N1CCOCC1,-1.61% (inactive)
18,Cc1ccc(N=C2NC(=O)c3cccc([N+](=O)[O-])c32)cc1,-1.43% (inactive)
19,O=C(N/N=C/c1ccc([N+](=O)[O-])cc1)C(=O)N1CCCC1,-5.07% (inactive)
20,O=C(CN1C(=O)C2C3CCC(C3)C2C1=O)Oc1ccc2ccccc2c1 (centres undefined),7.23% (inactive)
21,CCC(C)(C)NC(=O)/C=C/c1cc(OC)c(OC)c(S(=O)(=O)N2CCc3ccccc32)c1,-8.31% (inactive)
22,CC(C)CC(=O)NC(=S)NNC(=O)c1cccc([N+](=O)[O-])c1,7% (inactive)
23,CCN(CCn1cccn1)C(=O)CC1C(=O)NCCN1Cc1cccc(OC)c1OC (centres undefined),5.31% (inactive)
24,Fc1ccc2[nH]c3c(N4CCSCC4)ncnc3c2c1,35.5% (inactive)
25,COc1ccccc1N1CCN(C(=O)c2c(-c3c(Cl)cccc3Cl)noc2C)CC1,98.5% (active)

row,SMILES,inhibition
1,CCOc1ccc(OCc2cccc(C(=O)N(CC)CC)c2)cc1,0.53% (inactive)
2,COc1ccc(C(=O)C2CCCN(C(=O)c3cc4nc(C)cc(C)n4n3)C2)cc1F (centres undefined),57.3% (active)
3,CC(C)n1c(=O)[nH]c2cc(C(=O)Nc3ccccc3)ccc21,-2.18% (inactive)
4,N#Cc1cccc(Nc2c3c(nc4ccccc24)CCCC3)c1,86.9% (active)
5,COc1ccccc1C(=O)Nc1ccc(NC(=O)c2ccco2)c(C)c1,3.48% (inactive)
6,Cc1cccc2c1N(CC(=O)OC(C)C)C(=O)C2=O,-12.8% (inactive)
7,COc1cccc(NC(=O)C(C)Oc2ccccc2)c1 (centres undefined),-5.27% (inactive)
8,COCCn1c(SCC(=O)Nc2ccc3c(c2)CCC3)nc2ccccc2c1=O,59.6% (active)
9,O=C1CN(C(=O)COC(=O)c2cnc(Cl)c(Cl)c2)c2ccccc2N1,-5.42% (inactive)
10,O=C(c1ccccc1)N1CCN(c2ccc([N+](=O)[O-])c(NCc3ccco3)c2)CC1,65.6% (active)
11,CCCc1[nH]nc2c1C(c1ccc(OC)c(Cn3nc(C)c(Br)c3C)c1)C(C#N)=C(N)O2 (centres undefined),41.6% (inactive)
12,O=c1cnnc(Nc2ccccc2)[nH]1,-6.97% (inactive)
13,O=[N+]([O-])c1cccc(S(=O)(=O)N2CCCCCC2)c1,36.7% (inactive)
14,COCCCNC(=O)/C=C/c1ccc(OCc2c(F)cccc2Cl)cc1,16% (inactive)
15,C=CCN(c1ccc(C(=O)Nc2cc(C)cc(C)c2)cc1)S(C)(=O)=O,76% (active)
16,COc1cccc(CNn2cn[nH]c2=S)c1OCc1ccccc1,15.9% (inactive)
17,Cn1cnnc1SCC(=O)Nc1ccc(N2CCOCC2)cc1,-5.65% (inactive)
18,Cc1cccc(N=C2NN=C(c3c[nH]c4ccccc34)CS2)c1,64.9% (active)
19,COc1ccc(OCC(=O)Nc2ccc(N3CCC(C)CC3)cc2)cc1,8.72% (inactive)
20,O=C(NCCCN1CCOCC1)c1cnn2c(-c3ccccc3)cc(-c3ccccc3)nc12,19% (inactive)
21,COc1ccc(S(=O)(=O)N2CCC(C(=O)OCC(=O)c3ccccc3)CC2)cc1[N+](=O)[O-],-6.1% (inactive)
22,COc1ccc(C(=O)NC(=O)CSc2nnc(-c3ccco3)n2-c2ccccc2)cc1,-4.51% (inactive)
23,CCN(CC)S(=O)(=O)c1ccc(N(C)Cc2cccc(OC)c2OC)nc1,8.96% (inactive)
24,Cc1nnc(SCC(=O)N2c3ccccc3C(C)(c3ccc(Cl)cc3)CC2(C)C)s1 (centres undefined),56.6% (active)
25,COc1ccc(Cl)cc1C(=O)NCC#N,-4% (inactive)

row,SMILES,inhibition
1,COc1cc2c(cc1OC)C(C(C)C)=NC(C)(C)C2,-1.29% (inactive)
2,O=S(=O)(Nc1ncccn1)c1ccc(NS(=O)(=O)c2cccc(Cl)c2Cl)cc1,-9.09% (inactive)
3,Cc1nnc(SCC(=O)NCc2ccccc2)s1,-9.92% (inactive)
4,COc1ccc(C(=O)NC(=S)Nc2ccc(Cl)cn2)cc1OC,-4.99% (inactive)
5,CCOC(=O)c1csc(NC(=O)c2ccc(S(=O)(=O)N3CCCC3)cc2)n1,0.83% (inactive)
6,C(=N\Nc1ccc2ccccc2n1)/c1ccc2c(c1)OCO2,52.1% (active)
7,Cn1c(=O)c2c(nc(N3CCCCCC3)n2CC(O)COc2ccc(Cl)cc2)n(C)c1=O (centres undefined),56.5% (active)
8,Cc1nn(-c2ccccc2)c2sc(C(=O)N(Cc3ccco3)C(C)C(=O)NC(C)(C)C)cc12 (centres undefined),85.5% (active)
9,COc1cccc(/C=N\NC(=O)C2=NNC(=O)C2C)c1O (centres undefined),-7.2% (inactive)
10,COc1ccc(C2CC(=O)Nc3sc(=N)c4c(N)c(C#N)c(N)nc4c32)cc1OC (centres undefined),-5.32% (inactive)
11,O=C(c1cccc(S(=O)(=O)Nc2ccccc2Cl)c1)N1CCN(C(=O)c2ccco2)CC1,-0.85% (inactive)
12,CC1=CC2=NC(=O)CC(C)(C(=O)N(CC(=O)NC(C)(C)C)Cc3ccccc3)N2C=C1 (centres undefined),-6.31% (inactive)
13,Cc1cccc(NC(=S)N2CCCC(c3nc4ccccc4[nH]3)C2)c1 (centres undefined),99.1% (active)
14,Cc1ccc(-n2c(SCC(=O)N3c4ccccc4Sc4ccccc43)nnc2-c2ccncc2)cc1,62.6% (active)
15,Cc1cccn2c(=O)c3cc(C#N)c(=O)n(CCCN4CCOCC4)c3nc12,95.7% (active)
16,CC(C)(C)NC(=O)NC(=O)COC(=O)Cc1ccc(Cl)cc1Cl,-4.1% (inactive)
17,CC(=O)c1c(C)[nH]c(C(=O)Nc2cc(S(=O)(=O)N(C)C)ccc2C)c1C,-6.9% (inactive)
18,O=c1oc(-c2ccco2)nc2sc3c(c12)CCCCC3,-6.27% (inactive)
19,O=C(c1ccc(-c2ccccc2)cc1)C1CCCN(C(=O)c2cncs2)C1 (centres undefined),58.5% (active)
20,COc1cc(C(=O)N2C(=O)c3cccc(N)c3C2=O)cc(OC)c1OC,-3.21% (inactive)
21,CC(=O)NC1=NN(C(C)=O)C(C)(CCS(=O)(=O)c2ccc(Cl)c(Cl)c2)S1 (centres undefined),-0.49% (inactive)
22,CC1CCCCN1C(=S)NCc1ccccc1 (centres undefined),-0.34% (inactive)
23,CC(C)C(=O)NC(=S)Nc1ccccc1F,-3.27% (inactive)
24,Cn1c(-c2ccccc2)c[n+]2c1CCCCC2,0.17% (inactive)

# — PubChem BioAssay AID1063 (University of Pittsburgh Molecular Library Screening Center, 2008)
